ERG Ets-DNA blk – blocks human ERG Ets domain binding to DNA. AID 624246. fluorescence polarization, His-ERG Ets domain / labelled DNA. Potency, µM (series often up to 76.9 µM), usual class: inhibitors. 370,000 compounds, 0.028% hits; active means well fitted inhibition curve with a large enough effect in the polarisation, with a control signal flat; inconclusive means small, poorly fitted or top-dose-only effect, or effect the other way, or a change in a side signal; inactive means no such curve, though single readings can be large or run the other way; the % refers to the polarisation;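 further: polarization taken with two DNA probes labelled with fluorescein and Texas red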
Target sequence (P11308 whole entry, looked up, the tested form may be a part): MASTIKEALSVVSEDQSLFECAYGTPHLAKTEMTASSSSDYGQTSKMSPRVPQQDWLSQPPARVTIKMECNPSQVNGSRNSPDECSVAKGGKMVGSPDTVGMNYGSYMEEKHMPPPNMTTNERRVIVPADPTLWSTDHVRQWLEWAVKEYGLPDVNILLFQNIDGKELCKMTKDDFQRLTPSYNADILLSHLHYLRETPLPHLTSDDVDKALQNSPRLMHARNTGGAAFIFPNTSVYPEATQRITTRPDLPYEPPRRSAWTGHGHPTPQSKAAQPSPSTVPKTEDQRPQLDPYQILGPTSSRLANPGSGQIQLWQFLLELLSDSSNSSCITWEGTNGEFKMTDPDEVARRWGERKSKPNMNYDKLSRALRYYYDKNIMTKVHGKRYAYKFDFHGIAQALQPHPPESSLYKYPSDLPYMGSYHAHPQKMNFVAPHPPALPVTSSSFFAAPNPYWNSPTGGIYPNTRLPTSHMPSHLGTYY
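His-tagged ERG Ets domain (1 uM in the protein solution; 300mM KCl, 50mM Tris-HCl, 1mM EDTA, 1mM DTT, pH 7.5) received compound, then a probe mix of 5 nM fluorescein-DNA and 100nM Texas-615-DNA. Fluorescence polarization was read for both dyes.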
TRb-SRC2 inh – inhibitors of human thyroid hormone receptor beta-SRC2 interaction | 280,000 compounds, 0.065% hits | P10828 | Potency, µM (top dose mostly 106 µM), usual class: inhibitors | TRbeta-SRC2 peptide binding, fluorescence polarization; receptor liganded with 1 µM T3; further: nearly all actives have a fitted effect of over 50% in size
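Compounds were added to 0.6 uM TRb ligand-binding domain and 20 nM Texas Red-labeled SRC2 peptide in Tris buffer containing 1 uM T3, incubated 5 hr at ambient temperature, then read by fluorescence polarization.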
TR SRC2 fluor cs – Texas Red fluorescence interference in TRb-SRC2 counter-screen; Potency, µM (highest dose often 106 µM); 280,000 compounds, 0.29% hits; AID 1479; TRb/SRC2 Texas Red total fluorescence interference; active means well fitted curve in either direction with a large enough effect; inconclusive means small, poorly fitted or top-dose-only effect
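Human TRb ligand-binding domain at 0.6 uM with 20 nM Texas Red SRC2 peptide in Tris buffer containing 1 uM T3 and 5% DMSO, incubated with compound 5 h at ambient temperature. Total fluorescence (555/632 nm) calculated as parallel + 2 × perpendicular.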
RGS12 GoLoco inh – inhibitors of human Gai1-RGS12 GoLoco interaction (red fluorophore); P63096; Gai1:RGS12 GoLoco peptide FP, rhodamine, 10 min; Potency, µM (series often up to 61.6 µM), actives largely listed as inhibitors; 230,000 compounds, 0.44% hits; active means well fitted inhibition curve with a large enough effect, not every such curve was filed as active; inactive means no such curve, though single readings can be large or run the other way; further: nearly all actives have a fitted effect of over 30% in size
Apoferritin bind – candidate novel general anesthetic via apoferritin binding. Potency, µM (highest dose often 77.5 µM), hits mostly inhibitors. AID 485281. apoferritin/1-aminoanthracene competitive binding, fluorescence. 350,000 compounds, 0.074% hits; further: nearly all actives have a fitted effect of over 20% in size
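10 uM apoferritin + 50% sat. 1-AMA, PBS; cpd 10 min RT; Ex380/Em535 endpoint; normalized to free probe vs complex; 4-param Hill fit; propofol titration as pos. ctrl.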
A number is an active result; – = inactive; ? = inconclusive; · = not tested or not shown; [ ] = remark or other dose. Compounds with a hit are over-represented: about 0.44% of the library has one in this group of screens. Unless noted, the call rests on the fitted dose curve; in most records, active means well fitted curve in the direction sought with a large enough effect; inconclusive means small, poorly fitted or top-dose-only effect, or another doubt; inactive means no such curve, though single readings can be large; an effect the other way counts as inactive or inconclusive.

SMILES	ERG Ets-DNA blk	TRb-SRC2 inh	TR SRC2 fluor cs	RGS12 GoLoco inh	Apoferritin bind
Cc1cccc(N2C(=O)c3cccc4c(N(C)CCO)ccc(c34)C2=O)c1	–	–	–	25.1µM	–
CC(C)CCCCCCc1ccc(OCCOCCO)cc1	·	–	–	·	·
Brc1ccc(Oc2ccc(Br)cc2)cc1	·	–	–	·	·
CC[n+]1c(/C=C/C=C/N(C(C)=O)c2ccccc2)sc2ccccc21	–	–	–	–	?
Cc1cc(=S)nc(-c2ccccn2)[nH]1	–	–	–	–	–
COc1ccc2[nH]c(-c3ccc(F)cc3F)cc(=O)c2c1	·	–	–	–	–
O=C(CNC(=O)c1cccs1)OCC(=O)c1ccc2ccccc2c1	–	–	–	–	14.1µM
CCCCNC(=O)NS(=O)(=O)c1ccc(CO)cc1	·	–	–	·	–
COc1cc(/C=C2\C(=O)N(c3ccc(NC(C)=O)cc3)N=C2c2ccccc2)ccc1O	–	–	–	–	–
Cc1cc(C)c(C)c(C(=O)C2OC(=O)C(C)(C)C(=O)C2(C)C)c1C (centres undefined)	–	–	–	–	–
CC1=C(C(=O)N2CCOCC2)C(c2cccs2)NC(=O)N1 (centres undefined)	–	–	–	–	–
CN=C(N)NCC1CCOC1 (centres undefined)	·	–	–	·	·
Cc1ccc2occ(/C=N/NC(N)=S)c(=O)c2c1	–	–	0.35µM[quencher]	–	–
CCOC(=O)c1cccc(Nc2cc(-c3ccccc3)ncn2)c1	–	–	0.32µM[quencher]	·	–
COc1ccc(C2=Nn3c(nnc3-c3cc(OC)ccc3OC)SC2)cc1	·	–	–	·	–
Oc1ccc(/C=N/N=C/c2ccc(O)c(O)c2)cc1O	–	·	·	·	–
CCOc1ccc(-c2nonc2NC(=O)c2oc3ccc(F)cc3c2C)cc1	–	–	0.79µM[quencher]	·	–
C=C(C)CSc1nncn1/N=C/c1ccc(OC)cc1	–	–	–	–	13µM
CC(C)(C)C1CCC(OC(=O)C[N+]2(C)CCCCC2)CC1 (centres undefined)	–	–	–	8.9µM	–
Cc1ccccc1NC(NC(=O)OCCn1c([N+](=O)[O-])cnc1C)C(Cl)(Cl)Cl (centres undefined)	–	–	7.1µM[quencher]	–	–
CC1CCC(C(C)C)C(OCC[N+](C)(C)C)C1 (centres undefined)	–	–	–	4µM	–
CN(C)Cc1cc(O)c(O)c(CN(C)C)c1	·	·	·	–[14.2 µM]	·
COC(=O)c1c(NC(=O)Cc2coc3cc(C)ccc23)sc2c1CCC2	–	–	3.5µM[quencher]	·	–
CCCC(=O)Nc1ccc2nc(SCC(=O)Nc3ccc(N4CCOCC4)c(Cl)c3)sc2c1	–	–	–	4.47µM	–
CCCC(C)NS(=O)(=O)c1ccc(OC)c(C)c1 (centres undefined)	–	–	–	–	15.8µM
SMILES	ERG Ets-DNA blk	TRb-SRC2 inh	TR SRC2 fluor cs	RGS12 GoLoco inh	Apoferritin bind
CCCc1cc2c(c(=O)o1)C(O)C1OC1C2=O (centres undefined)	·	–[11.2 µM]	–[11.2 µM]	·	–[15.3 µM]
Cc1ccc(Cl)cc1Cl	·	–	–	·	·
CC(C)C[C@H](NC(=O)[C@H](CO)NC(=O)[C@H](C)NC(=O)[C@H](CCCN=C(N)N)NC(=O)[C@H](CCCN=C(N)N)NC(=O)[C@@H](N)CC(C)C)C(=O)NCC(=O)O	·	–	–	·	–
CN(C)c1ccc(C=Nc2ccc(N(C)C)cc2)cc1	–	50.1µM	?	–	–
CC1=C(c2ccc(C(C)C)cc2)S(=O)(=O)N=C1N1CCC(C(=O)NCCc2ccco2)CC1	–	–	25µM[quencher]	·	?
COc1ccc2[nH]c3c4c(ccc3c2c1)C(=O)C=CC4=O	–	–	–	22µM	–
COc1cccc(OC)c1C1=Nn2c(nnc2-c2ccccc2O)SC1	·	–	–	·	–
CC(=O)NC1C(O)OC(CO)C(O)C1O (centres undefined)	–	·	·	·	·
CCc1cccc2c(C(=O)CSc3nncn3-c3ccccc3OC)c[nH]c12	–	–	89µM[quencher]	–	–
Cc1ccc([N+](=O)[O-])cc1N	–	–	–	–	–
COc1ccc(-c2cc(OC(=O)c3cccc(Cl)c3)c3c(C)oc(C)c3c(=O)c2)cc1OC	–	–	–	·	–
CCc1n[nH]c(=S)n1/N=C/c1ccc(N(C)c2ccccc2)cc1	5.01µM	–	–	–	–
Cc1ccc(-c2cn3c(n2)sc2cc(C(=O)NCc4cccs4)ccc23)cc1	–	–	3.2µM[quencher]	·	–
CCC(=O)NS(=O)(=O)c1cccnc1Nc1ccc(Cl)cc1	–	–	–	–	–
CC1(C)C(=O)OC(C(=O)c2ccc(C(C)(C)C)cc2)C(C)(C)C1=O (centres undefined)	–	–	–	–	20µM
Cc1ccc(CNC(=O)CC(C)S(=O)(=O)c2ccc3c(c2)NC(=O)CO3)cc1 (centres undefined)	–	·	·	·	–
COC(=O)c1c(NC(=O)Cc2coc3ccc(C)cc23)sc2c1CCC2	–	–	–	·	–
O=Cc1cccn1Cc1ccc(Cl)cc1Cl	–	–	–	–	14µM
CCOC(=O)N1CCN(c2cc(NCCC(=O)O)c3c4c(onc24)-c2ccccc2C3=O)CC1	?	28µM	13µM[fluorescent]	–	–
CCN1C=C(Cc2ccc(OC)cc2)C2=C(C1)C(c1ccc(OC)cc1)C(C#N)=C(N)O2 (centres undefined)	–	?	50µM[fluorescent]	–	?
CCn1c(C)[n+](CCCS(=O)(=O)[O-])c2cc(Cl)c(Cl)cc21	–	–	–	4µM	–
CC(C)C[C@H](NC(=O)[C@H](Cc1ccccc1)NC(=O)[C@@H]1CCCN1C(=O)[C@H](CC(=O)O)NC(=O)[C@@H]1CCC(=O)N1)C(=O)N[C@@H](CCCN=C(N)N)C(=O)N[C@@H](Cc1ccccc1)C(N)=O	·	–	–	·	–
O=C(O)c1cc([N+](=O)[O-])c(Sc2nc3ccccc3[nH]2)c([N+](=O)[O-])c1	–	·	·	·	–
